Among the data in PubChem BioAssay AID623888 (Vanderbilt Specialized Chemistry Center, 2012) are % glutamate max and glutamate EC50 fold shift values, retold here.

In this test the target is Metabotropic glutamate receptor 3 (Rattus norvegicus) (UniProt P31422). Description: PubChem AID 623888. The conditions noted are these: HEK/GIRK rat mGlu3, thallium flux fluorescence, Schild, at 3 µM; % glutamate max: glutamate max response with compound, stronger effect = lower value; glutamate EC50 fold shift: stronger effect = higher value.
Metabotropic glutamate receptor 3 (Rattus norvegicus), sequence (P31422 whole entry, looked up): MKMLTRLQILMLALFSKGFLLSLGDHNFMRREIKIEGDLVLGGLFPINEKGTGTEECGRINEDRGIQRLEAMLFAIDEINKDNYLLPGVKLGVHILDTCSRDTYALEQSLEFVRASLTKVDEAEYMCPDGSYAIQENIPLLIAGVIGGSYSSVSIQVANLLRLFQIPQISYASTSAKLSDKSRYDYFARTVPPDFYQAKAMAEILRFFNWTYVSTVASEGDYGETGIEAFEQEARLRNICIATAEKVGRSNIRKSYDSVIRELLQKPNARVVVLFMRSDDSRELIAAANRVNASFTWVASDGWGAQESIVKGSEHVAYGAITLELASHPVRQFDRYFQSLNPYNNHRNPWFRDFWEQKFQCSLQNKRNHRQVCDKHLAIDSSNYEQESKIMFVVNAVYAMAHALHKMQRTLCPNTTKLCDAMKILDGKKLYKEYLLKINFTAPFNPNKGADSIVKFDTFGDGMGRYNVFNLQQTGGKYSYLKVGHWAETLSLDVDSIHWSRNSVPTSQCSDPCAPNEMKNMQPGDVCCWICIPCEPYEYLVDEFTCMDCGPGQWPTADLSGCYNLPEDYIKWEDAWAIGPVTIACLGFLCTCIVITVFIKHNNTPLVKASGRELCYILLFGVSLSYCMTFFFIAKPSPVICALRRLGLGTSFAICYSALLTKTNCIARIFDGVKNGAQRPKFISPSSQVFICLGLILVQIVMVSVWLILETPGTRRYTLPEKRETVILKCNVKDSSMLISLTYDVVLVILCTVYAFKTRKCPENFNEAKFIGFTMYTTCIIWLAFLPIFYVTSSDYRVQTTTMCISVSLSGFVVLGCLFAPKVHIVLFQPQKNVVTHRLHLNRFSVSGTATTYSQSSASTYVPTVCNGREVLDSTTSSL

Take `COc1ccc(C#Cc2ccc(C(=O)N3CCC[C@@H](CO)C3)cc2)cc1`: the % glutamate max amounted to 88.9% and the glutamate EC50 fold shift is 1.48.
